Source: PubChem BioAssay AID1851 (National Center for Advancing Translational Sciences (NCATS), 2009)
Hit rate of the full screen: of about 16,000 compounds, about 5,100 (32%) were called active. Roughly 25% stayed inconclusive and do not appear here. Calls follow the shape of the dose curve; as a rule, active = well fitted curve in the direction sought with a large enough effect; inconclusive = small, poorly fitted or top-dose-only effect, or effect the other way; inactive = no such curve, though single readings can be large or run the other way. Some of the results follow.

molecular target: Cytochrome P450 3A4 (Homo sapiens) (UniProt P08684); assay: Cytochrome panel assay with activity outcomes; conditions: recombinant CYP, pro-luciferin dealkylation, luminescence, p450-cyp3a4; series mostly up to 57.1 µM
% is scaled to controls: 0 for no effect and ±100 for the full control effect.

Cytochrome P450 3A4 (Homo sapiens), sequence (P08684 whole entry, looked up): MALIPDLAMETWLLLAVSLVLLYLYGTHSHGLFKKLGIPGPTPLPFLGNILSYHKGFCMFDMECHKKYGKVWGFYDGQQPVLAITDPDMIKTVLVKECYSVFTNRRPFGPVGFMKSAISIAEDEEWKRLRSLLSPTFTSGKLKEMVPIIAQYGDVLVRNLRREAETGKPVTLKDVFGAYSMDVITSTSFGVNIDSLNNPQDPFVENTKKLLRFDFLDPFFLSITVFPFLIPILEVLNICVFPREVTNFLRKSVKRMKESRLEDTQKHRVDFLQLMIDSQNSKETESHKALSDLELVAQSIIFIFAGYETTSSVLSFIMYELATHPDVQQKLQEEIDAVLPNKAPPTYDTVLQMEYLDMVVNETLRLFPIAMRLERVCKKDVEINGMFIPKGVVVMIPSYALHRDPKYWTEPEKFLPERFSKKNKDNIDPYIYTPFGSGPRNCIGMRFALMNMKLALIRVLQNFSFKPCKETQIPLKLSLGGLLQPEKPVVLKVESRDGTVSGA

SMILES	AC50	activity, negative = inhibition
O=C(CN1CCN(CC(=O)Nc2ccccc2Cl)CC1)Nc1ccc2c(c1)OCCO2	14.1 µM (active)	–
CS(=O)(=O)Nc1cccc(-c2cc(Nc3ccccc3)ncn2)c1	15.8 µM (active)	–
CC(C)CO/N=C1/C[C@@H](O)[C@@H](O)[C@@H]2[C@@H]3C(=O)N(Cc4ccccc4)C(=O)[C@H]3CC[C@@H]12	–	-11.8% [at 11.4 µM] (inactive)
CC(C)=CCC/C(C)=C/CO/N=C1/C[C@@H](O)[C@@H](O)[C@@H]2[C@@H]3C(=O)N(C(C)(C)C)C(=O)[C@H]3CC[C@H]12	–	-7.78% [at 11.4 µM] (inactive)
COc1ccc(CNc2ncncc2-c2c(C)noc2C)c(OC)c1	1.26 µM (active)	–
Cn1cc(/C=C2/SC(=O)N(CC(=O)Nc3ccc4c(c3)OCO4)C2=O)c2ccccc21	0.2 µM (active)	–
N#C/C(=C\Nc1ccccn1)C(=O)C1CC1	–	-9.43% [at 11.4 µM] (inactive)
COc1ccc(/C=C(/C#N)C(=O)Nc2cc(C)ccc2C)cc1C(=O)O	inactive	–
CC(C)Oc1ccc2c(=O)c3cc(C(=O)O)ccc3oc2c1	inactive	–
C=CCn1c(SC(C)C(=O)NCc2ccc3c(c2)OCO3)nc2scc(-c3ccccc3)c2c1=O (centres undefined)	0.562 µM (active)	–
CCOC(=O)CSc1nnc(Cc2ccccc2)n1-c1cccc(Cl)c1	2 µM (active)	–
Cc1cc(C2CCCCC2)n(O)c(=O)c1	inactive	–
O=C(Nc1cccc(F)c1)Nc1ccccn1	inactive	–
Cc1ccccc1-c1cncnc1N(C)Cc1ccco1	1.58 µM (active)	–
O=S(=O)(c1ccccc1)N1CN2CN(C1)CN(S(=O)(=O)c1ccccc1)C2	–	-1.65% [at 11.4 µM] (inactive)
CC(=O)Oc1cc(C(C)C)c(OCCN(C)C)cc1C	inactive	–
N#CC(CC(=O)O)=C(c1ccccc1)c1ccccc1	–	5.39% [at 11.4 µM] (inactive)
COc1cccc(Cn2c(=O)c(-c3cccc(C#N)c3)nc3cnc(OC)nc32)c1	3.16 µM (active)	–
CCCCSC(=S)N(C)C1CCS(=O)(=O)C1 (centres undefined)	inactive	–
O=C(O)C[C@@H](C(=O)O)C1c2ccccc2-c2ccccc21	–	-5.49% [at 11.4 µM] (inactive)
COc1ccc2nc(SCC(=O)NN)cc(C)c2c1	2.82 µM (active)	–
O=C(NNC(=O)c1ccncc1)c1ccncc1	–	-9.5% [at 11.4 µM] (inactive)
Nc1nc2c(C(=O)NCc3cccs3)nnn2c2cccc(Cl)c12	–	-1.06% [at 11.4 µM] (inactive)
CO/N=C(\C(=O)N[C@@H]1C(=O)N2C(C(=O)[O-])=C(C[N+]3(C)CCCC3)CS[C@@H]12)c1csc(N)n1	–	24.4% [at 25.6 µM] (inactive)
CCOC(=O)N/N=C1/C[C@@H](O)[C@@H](O)[C@@H]2[C@@H]3C(=O)N(C(C)(C)C)C(=O)[C@H]3CC[C@@H]12	–	-11.7% [at 11.4 µM] (inactive)

SMILES	AC50	activity, negative = inhibition
CCCN(CCC)S(=O)(=O)c1ccc(C(=O)O)cc1	inactive	–
CCN1C(=O)[C@H]2[C@H]3[C@H](O)[C@H](O)C/C(=N/O[C@@H](C)c4cc(-c5c(C)cc(C)cc5C)no4)[C@@H]3CC[C@@H]2C1=O	3.98 µM (active)	–
Cc1cc(O)c(C(C)C)cc1C1(c2cc(C(C)C)c(O)cc2C)OC(=O)c2ccccc21	1.58 µM (active)	–
O=[N+]([O-])c1cc(/C=N/N2CCN(C3c4ccccc4-c4ccccc43)CC2)ccc1Cl	inactive	–
COc1cccc([C@@H]2Oc3ccc(OC)cc3/C(=N/O[C@@H](C)c3cn([C@H]4COC[C@H]4O)nn3)[C@@H]2O)c1	3.16 µM (active)	–
CCc1ccccc1NC(=O)CSc1nc(-c2ccccc2)nn1C(=O)c1cccc([N+](=O)[O-])c1	–	-8.74% [at 2.29 µM] (inactive)
CCOC(=O)CCN1C(=O)[C@H]2[C@@H]3[C@H](O)C=CC(=O)[C@H]3CC[C@H]2C1=O	–	-11.5% [at 11.4 µM] (inactive)
Cc1ccc2nc(-c3ccc(NC(=O)c4ccc(N)cc4)c(S(=O)(=O)O)c3)sc2c1	–	-13.7% [at 11.4 µM] (inactive)
COc1ccccc1N1CCN(C(=O)C(NS(=O)(=O)c2cccs2)c2ccccc2)CC1 (centres undefined)	2 µM (active)	–
COc1cc(NC(=O)c2c(F)cccc2F)nc(OC)n1	inactive	–
Oc1c(C(O)(c2ccccc2)c2ccc3ccccc3c2O)ccc2ccccc12	–	-13.3% [at 11.4 µM] (inactive)
Cc1ccc(C(=O)N/N=C\c2ccc[nH]2)cc1[N+](=O)[O-]	–	16.8% [at 2.29 µM] (inactive)
COc1ccc(C2/C(=C(/O)c3ccccc3)C(=O)C(=O)N2CC(C)O)c(OC)c1 (centres undefined)	inactive	–
Nc1c2c(nc3ccccc13)CCCC2	inactive	–
CCOC(=O)c1c(NC(=O)CCc2ccc(CC)o2)sc(C)c1C	12.6 µM (active)	–
CN(C)C(=O)c1ccc(-c2cncnc2N2CCNCC2)cc1	inactive	–
CN(C)Cc1ccccc1-c1cncnc1NCc1cccnc1	1.58 µM (active)	–
C[C@@H](C(=O)Nc1ccc2ccccc2c1)[C@@H]1C[C@@]1(C)[C@@H](N)c1ccccc1	7.94 µM (active)	–
COc1ccc(-n2ccnc2SCC(=O)Nc2ccccc2)cc1	11.2 µM (active)	–
NC1=NC(=O)/C(=C/c2cccs2)S1	inactive	–
CC(C)Oc1ccc(CNC(=O)CC(c2ccccc2)c2cc(Cl)ccc2O)cc1 (centres undefined)	10 µM (active)	–
O=c1sc2ccccc2n1CCCOc1ccccc1	17.8 µM (active)	–
CN(C)CN1CSC(=S)N(CN(C)C)C1	–	-11.6% [at 11.4 µM] (inactive)
COC(=O)c1sccc1-c1ccc(C(=O)Nc2cccnc2)o1	14.1 µM (active)	–
